# According to PMC7862700, “An all-to-all approach to the identification of sequence-specific readers for epigenetic DNA modifications on cytosine”:
# How the values were obtained:
# Experiment in all cases: DAPPL (digital affinity profiling via proximity ligation, sequencing); 10 mM Tris-HCl pH 7.5, 50 mM NaCl, 1 mM DTT, 4% glycerol, room temperature, 30 min; GST-TFs on glutathione beads, 16-mer random dsDNA library, 0.1% formaldehyde crosslink after washing; high values mean tight binding
# Conditions in all cases: protein: recombinant; tags: N-terminal GST; dsDNA, one strand shown
# [1] = molecular target: T1, ELK4 (Homo sapiens, UniProt P28324-2 1-405)
# T1 sequence: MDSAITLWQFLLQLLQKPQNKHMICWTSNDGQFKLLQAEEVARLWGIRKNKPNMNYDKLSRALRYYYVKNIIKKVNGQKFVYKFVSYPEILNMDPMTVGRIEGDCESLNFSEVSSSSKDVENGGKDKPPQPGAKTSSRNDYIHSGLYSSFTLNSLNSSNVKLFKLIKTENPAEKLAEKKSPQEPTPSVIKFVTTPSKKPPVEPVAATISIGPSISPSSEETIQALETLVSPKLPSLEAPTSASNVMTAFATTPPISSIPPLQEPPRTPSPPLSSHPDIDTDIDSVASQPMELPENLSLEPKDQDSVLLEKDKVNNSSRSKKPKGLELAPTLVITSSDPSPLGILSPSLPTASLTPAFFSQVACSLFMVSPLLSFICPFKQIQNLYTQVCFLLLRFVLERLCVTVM
# Method in brief: (§1)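 Sequencing on an Illumina NextSeq500 followed washing, crosslinking with 0.1% formaldehyde, proximity ligation (BsaI/T4 ligase, 1 h, 37 °C) and PCR amplification of pools that had been incubated for 30 min at room temperature with 200 nmole of a random double-stranded 16-mer DNA library in Tris/NaCl/DTT/glycerol buffer. Each pool held DNA-barcoded human transcription factors, expressed in yeast as GST fusions and captured on glutathione beads, plus a tag-only sample. Binding signal is a hexamer's read frequency for a factor divided by its frequency in the tag-only sample.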
# [2] = molecular target: T2, ELK1 (Homo sapiens, UniProt P19419 1-428)
# T2 sequence: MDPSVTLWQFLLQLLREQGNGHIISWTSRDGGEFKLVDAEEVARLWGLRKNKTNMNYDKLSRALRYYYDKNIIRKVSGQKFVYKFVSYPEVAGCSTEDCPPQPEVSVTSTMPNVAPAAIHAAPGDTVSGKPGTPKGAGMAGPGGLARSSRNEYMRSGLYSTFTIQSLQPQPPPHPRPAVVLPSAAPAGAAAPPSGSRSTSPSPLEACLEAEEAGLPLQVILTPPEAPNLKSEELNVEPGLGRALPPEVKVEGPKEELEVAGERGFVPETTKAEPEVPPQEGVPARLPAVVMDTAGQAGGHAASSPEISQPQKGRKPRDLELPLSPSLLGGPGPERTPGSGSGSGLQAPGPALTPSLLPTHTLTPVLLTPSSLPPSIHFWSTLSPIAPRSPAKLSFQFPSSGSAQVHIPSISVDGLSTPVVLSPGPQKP
# Method in brief: as §1
# [3] = molecular target: T3, GABPA (Homo sapiens, UniProt Q06546 1-454)
# T3 sequence: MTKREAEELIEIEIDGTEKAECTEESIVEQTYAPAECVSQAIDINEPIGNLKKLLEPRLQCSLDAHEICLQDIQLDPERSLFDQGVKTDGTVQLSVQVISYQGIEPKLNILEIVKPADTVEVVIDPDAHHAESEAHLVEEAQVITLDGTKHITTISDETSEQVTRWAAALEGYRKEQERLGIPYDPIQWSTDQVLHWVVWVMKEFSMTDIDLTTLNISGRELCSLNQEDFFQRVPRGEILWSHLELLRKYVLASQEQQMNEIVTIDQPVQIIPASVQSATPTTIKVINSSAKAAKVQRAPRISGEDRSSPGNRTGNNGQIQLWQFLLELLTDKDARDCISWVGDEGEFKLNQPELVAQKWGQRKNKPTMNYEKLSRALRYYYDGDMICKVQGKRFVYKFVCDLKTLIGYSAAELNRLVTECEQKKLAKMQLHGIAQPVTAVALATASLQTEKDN
# Method in brief: as §1
# [4] = molecular target: ELF1 (Homo sapiens, UniProt P32519 1-619)
# Method in brief: as §1
# [5] = molecular target: T4, EHF (Homo sapiens, UniProt Q9NZC4 1-300)
# T4 sequence: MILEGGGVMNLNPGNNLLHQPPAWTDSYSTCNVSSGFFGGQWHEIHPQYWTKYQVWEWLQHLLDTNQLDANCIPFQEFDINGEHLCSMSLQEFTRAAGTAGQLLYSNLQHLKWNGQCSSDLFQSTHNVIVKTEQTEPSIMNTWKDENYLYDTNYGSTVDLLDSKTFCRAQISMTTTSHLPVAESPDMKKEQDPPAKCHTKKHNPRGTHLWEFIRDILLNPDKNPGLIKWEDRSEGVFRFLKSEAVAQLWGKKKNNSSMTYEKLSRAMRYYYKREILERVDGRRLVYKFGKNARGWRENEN
# Method in brief: as §1
# [6] = molecular target: SPI1 (Homo sapiens, UniProt P17947 1-270)
# Method in brief: as §1
# [7] = molecular target: T5, ETV2 (Homo sapiens, UniProt O00321 1-342)
# T5 sequence: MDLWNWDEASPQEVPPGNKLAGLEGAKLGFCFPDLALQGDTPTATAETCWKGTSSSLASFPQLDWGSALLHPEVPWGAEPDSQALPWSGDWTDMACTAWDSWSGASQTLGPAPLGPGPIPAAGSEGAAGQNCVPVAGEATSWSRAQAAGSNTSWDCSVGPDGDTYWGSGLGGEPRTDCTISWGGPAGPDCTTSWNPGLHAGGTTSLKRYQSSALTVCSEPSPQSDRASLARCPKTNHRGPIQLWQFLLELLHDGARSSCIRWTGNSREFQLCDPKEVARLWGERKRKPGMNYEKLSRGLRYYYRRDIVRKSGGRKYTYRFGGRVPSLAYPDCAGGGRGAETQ
# Method in brief: as §1
# [8] = molecular target: T6, ELF3 (Homo sapiens, UniProt P78545 1-371)
# T6 sequence: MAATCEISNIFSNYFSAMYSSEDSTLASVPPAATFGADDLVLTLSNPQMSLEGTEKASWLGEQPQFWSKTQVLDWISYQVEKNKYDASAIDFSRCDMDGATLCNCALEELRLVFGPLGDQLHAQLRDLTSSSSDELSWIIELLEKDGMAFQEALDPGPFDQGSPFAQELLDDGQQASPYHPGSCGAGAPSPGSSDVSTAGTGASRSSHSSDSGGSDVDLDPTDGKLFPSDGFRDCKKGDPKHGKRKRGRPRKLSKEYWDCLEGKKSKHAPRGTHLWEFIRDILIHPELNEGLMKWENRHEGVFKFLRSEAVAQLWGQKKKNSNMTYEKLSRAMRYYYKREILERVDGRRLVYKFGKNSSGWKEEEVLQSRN
# Method in brief: as §1
# [9] = molecular target: CRX (Homo sapiens, UniProt O43186 1-299)
# Method in brief: as §1
# [10] = molecular target: ETV1 (Homo sapiens, UniProt P50549 1-477)
# Method in brief: as §1
# [11] = molecular target: T7, ETS2 (Homo sapiens, UniProt P15036 1-469)
# T7 sequence: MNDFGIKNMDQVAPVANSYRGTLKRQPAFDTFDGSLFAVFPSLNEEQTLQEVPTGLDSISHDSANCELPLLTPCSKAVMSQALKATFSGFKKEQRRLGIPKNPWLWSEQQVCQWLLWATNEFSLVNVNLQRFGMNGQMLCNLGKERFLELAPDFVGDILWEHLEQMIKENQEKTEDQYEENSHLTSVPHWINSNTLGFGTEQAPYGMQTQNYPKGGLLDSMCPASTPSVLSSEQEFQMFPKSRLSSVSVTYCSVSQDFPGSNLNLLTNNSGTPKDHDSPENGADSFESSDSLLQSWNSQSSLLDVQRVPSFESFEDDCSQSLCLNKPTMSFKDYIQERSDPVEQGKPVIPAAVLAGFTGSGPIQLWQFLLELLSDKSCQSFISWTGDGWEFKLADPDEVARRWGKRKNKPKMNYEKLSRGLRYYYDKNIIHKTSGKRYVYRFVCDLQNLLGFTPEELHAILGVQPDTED
# Method in brief: as §1
# [12] = molecular target: T8, ETV7 (Homo sapiens, UniProt Q9Y603 1-341)
# T8 sequence: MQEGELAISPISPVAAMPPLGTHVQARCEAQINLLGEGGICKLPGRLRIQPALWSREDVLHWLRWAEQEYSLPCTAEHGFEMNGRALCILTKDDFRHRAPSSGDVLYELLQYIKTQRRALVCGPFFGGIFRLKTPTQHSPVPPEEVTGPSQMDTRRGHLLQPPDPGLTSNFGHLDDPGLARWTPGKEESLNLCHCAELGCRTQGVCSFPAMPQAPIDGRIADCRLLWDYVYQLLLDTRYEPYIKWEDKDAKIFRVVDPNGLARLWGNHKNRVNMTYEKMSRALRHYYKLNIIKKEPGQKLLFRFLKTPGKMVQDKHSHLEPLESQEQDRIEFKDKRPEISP
# Method in brief: as §1
# [13] = molecular target: T9, ELF5 (Homo sapiens, UniProt Q9UKW6-2 1-255)
# T9 sequence: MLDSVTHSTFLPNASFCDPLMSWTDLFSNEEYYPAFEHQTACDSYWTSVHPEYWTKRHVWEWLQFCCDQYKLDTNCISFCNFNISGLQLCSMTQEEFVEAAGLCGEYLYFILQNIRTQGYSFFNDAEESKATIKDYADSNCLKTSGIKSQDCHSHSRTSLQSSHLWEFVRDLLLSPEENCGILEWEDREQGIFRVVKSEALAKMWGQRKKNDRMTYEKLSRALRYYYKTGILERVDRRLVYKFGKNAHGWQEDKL
# Method in brief: as §1
# [14] = molecular target: ETV6 (Homo sapiens, UniProt P41212 1-452)
# Method in brief: as §1
# Sequence of ETV1 (P50549 whole entry): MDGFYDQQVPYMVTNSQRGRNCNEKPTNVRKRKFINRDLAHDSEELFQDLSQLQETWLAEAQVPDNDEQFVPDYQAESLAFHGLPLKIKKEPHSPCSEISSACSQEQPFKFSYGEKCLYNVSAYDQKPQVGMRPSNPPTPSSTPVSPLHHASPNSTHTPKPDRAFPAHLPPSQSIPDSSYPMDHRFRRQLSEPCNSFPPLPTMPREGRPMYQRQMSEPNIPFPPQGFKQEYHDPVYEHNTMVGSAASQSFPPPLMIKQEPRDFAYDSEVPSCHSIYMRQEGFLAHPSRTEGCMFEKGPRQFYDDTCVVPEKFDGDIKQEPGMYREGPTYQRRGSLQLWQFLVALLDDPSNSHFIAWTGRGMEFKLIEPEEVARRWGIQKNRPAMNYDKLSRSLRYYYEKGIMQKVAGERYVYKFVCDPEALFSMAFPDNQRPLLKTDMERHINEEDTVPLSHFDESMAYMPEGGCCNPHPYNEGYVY
# Sequence of ETV6 (P41212 whole entry): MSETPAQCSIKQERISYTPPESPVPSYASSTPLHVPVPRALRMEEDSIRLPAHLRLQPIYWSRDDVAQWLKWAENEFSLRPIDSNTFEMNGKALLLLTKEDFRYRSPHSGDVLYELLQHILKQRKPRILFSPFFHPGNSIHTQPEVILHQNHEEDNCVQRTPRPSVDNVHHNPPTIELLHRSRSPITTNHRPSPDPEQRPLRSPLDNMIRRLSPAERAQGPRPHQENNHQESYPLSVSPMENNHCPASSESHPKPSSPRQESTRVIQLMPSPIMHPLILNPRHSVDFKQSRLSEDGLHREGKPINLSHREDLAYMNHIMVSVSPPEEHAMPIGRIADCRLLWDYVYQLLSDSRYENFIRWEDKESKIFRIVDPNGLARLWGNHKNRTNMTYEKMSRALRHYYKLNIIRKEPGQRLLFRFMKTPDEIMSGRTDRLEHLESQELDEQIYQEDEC
# Sequence of CRX (O43186 whole entry): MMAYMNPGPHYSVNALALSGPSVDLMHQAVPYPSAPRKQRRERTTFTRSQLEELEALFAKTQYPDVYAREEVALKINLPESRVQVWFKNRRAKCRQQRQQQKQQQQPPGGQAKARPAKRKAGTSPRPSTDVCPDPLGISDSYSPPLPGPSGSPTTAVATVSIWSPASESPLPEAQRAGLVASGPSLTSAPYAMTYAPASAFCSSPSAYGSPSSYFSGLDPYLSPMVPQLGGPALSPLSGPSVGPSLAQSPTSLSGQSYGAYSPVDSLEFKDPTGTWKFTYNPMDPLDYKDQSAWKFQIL
# Sequence of ELF1 (P32519 whole entry): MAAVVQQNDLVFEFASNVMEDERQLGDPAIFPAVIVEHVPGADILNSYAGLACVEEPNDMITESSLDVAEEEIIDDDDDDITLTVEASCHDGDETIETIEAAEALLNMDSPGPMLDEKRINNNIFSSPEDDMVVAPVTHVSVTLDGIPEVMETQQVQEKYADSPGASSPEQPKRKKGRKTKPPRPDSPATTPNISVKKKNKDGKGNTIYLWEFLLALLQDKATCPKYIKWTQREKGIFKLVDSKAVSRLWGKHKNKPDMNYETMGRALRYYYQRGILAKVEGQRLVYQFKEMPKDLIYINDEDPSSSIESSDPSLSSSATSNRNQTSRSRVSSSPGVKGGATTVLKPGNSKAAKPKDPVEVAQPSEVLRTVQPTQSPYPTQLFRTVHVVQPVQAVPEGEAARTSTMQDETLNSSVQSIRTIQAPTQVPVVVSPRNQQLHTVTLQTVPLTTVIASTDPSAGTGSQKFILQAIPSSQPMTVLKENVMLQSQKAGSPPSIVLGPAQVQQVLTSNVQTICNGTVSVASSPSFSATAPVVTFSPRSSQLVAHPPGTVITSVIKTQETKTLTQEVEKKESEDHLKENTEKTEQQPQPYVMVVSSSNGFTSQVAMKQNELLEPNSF
sequence,measurement,setting,value
CTGTGT,binding signal,[1],"1.04 fold enrichment (6-mer frequency, TF over GST control)"
CAAAAG,binding signal,[2],"1.02 fold enrichment (6-mer frequency, TF over GST control)"
same,binding signal,[3],"1.04 fold enrichment (6-mer frequency, TF over GST control)"
same,binding signal,[4],"1.01 fold enrichment (6-mer frequency, TF over GST control)"
same,binding signal,[5],"1 fold enrichment (6-mer frequency, TF over GST control)"
same,binding signal,[6],"1.08 fold enrichment (6-mer frequency, TF over GST control)"
same,binding signal,[1],"1.05 fold enrichment (6-mer frequency, TF over GST control)"
same,binding signal,[7],"1.05 fold enrichment (6-mer frequency, TF over GST control)"
same,binding signal,[8],"1.06 fold enrichment (6-mer frequency, TF over GST control)"
same,binding signal,[9],"1.02 fold enrichment (6-mer frequency, TF over GST control)"
same,binding signal,[10],"1 fold enrichment (6-mer frequency, TF over GST control)"
same,binding signal,[11],"1.04 fold enrichment (6-mer frequency, TF over GST control)"
same,binding signal,[12],"1 fold enrichment (6-mer frequency, TF over GST control)"
same,binding signal,[13],"1 fold enrichment (6-mer frequency, TF over GST control)"
same,binding signal,[14],"1.01 fold enrichment (6-mer frequency, TF over GST control)"
